Results from PubChem BioAssay (NCI).
About 83,000 compounds went through this panel and 20% of them were active in at least one assay; those are over-represented in the sample as a whole.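 Single-dose data. Exposure time 48 hours. Values below 10 considered active.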 The source made the active and inactive calls.

Columns and labels:
Assay in all cases: NCI-60 one-dose screen, 48 h (100 = growth as untreated, 0 = no growth, -100 = all killed)
Settings in all cases: 10 µM unless noted
NCI-H23 lung = tested on: NCI-H23 lung
NCI-H226 lung = tested on: NCI-H226 lung
NCI-H322M lung = tested on: NCI-H322M lung
HOP-62 NSCLC = tested on: HOP-62 NSCLC
HOP-92 NSCLC = tested on: HOP-92 NSCLC
NCI-H522 lung = tested on: NCI-H522 lung
A549/ATCC NSCLC = tested on: A549/ATCC NSCLC
786-0 renal = tested on: 786-0 renal
COLO 205 colon = tested on: COLO 205 colon
DU-145 prostate = tested on: DU-145 prostate
K-562 leukemia = tested on: K-562 leukemia
MALME-3M melanoma = tested on: MALME-3M melanoma
MDA-MB-231 breast = tested on: MDA-MB-231 breast
RXF 393 renal = tested on: RXF 393 renal
SF-268 CNS = tested on: SF-268 CNS
SF-295 CNS = tested on: SF-295 CNS
SF-539 CNS = tested on: SF-539 CNS
UACC-257 melanoma = tested on: UACC-257 melanoma
M14 melanoma = tested on: M14 melanoma

Measured: growth

COc1ccc2c(c1)N=c1c-2cc2c(O)[nH]c(=S)n2c1=O
inactive: NCI-H23 lung 43.1% | NCI-H226 lung 46.1% | NCI-H322M lung 78.1% | HOP-62 NSCLC 36.6% | HOP-92 NSCLC 71.3% | A549/ATCC NSCLC 65.8% | 786-0 renal 35.3% | COLO 205 colon 30.7% | DU-145 prostate 50.8% | K-562 leukemia 19.7% | MALME-3M melanoma 54.8% | MDA-MB-231 breast 42.1% | RXF 393 renal 11.4% | SF-268 CNS 84.4% | SF-295 CNS 26.1% | UACC-257 melanoma 53.4% | M14 melanoma 40%
active: NCI-H522 lung -9.92% | SF-539 CNS -7.78%

C/C(=N\Nc1ccc(S(N)(=O)=O)cc1)c1cnn(-c2cc(=O)[nH]c3ccc(Br)cc23)c1C
inactive: NCI-H23 lung 69.9% | NCI-H226 lung 62.3% | NCI-H322M lung 77.7% | HOP-62 NSCLC 63.4% | A549/ATCC NSCLC 100% | 786-0 renal 85.9% | COLO 205 colon 85.5% | DU-145 prostate 77.9% | K-562 leukemia 35% | MALME-3M melanoma 21.7% | MDA-MB-231 breast 31.4% | RXF 393 renal 68.6% | SF-268 CNS 57.3% | SF-295 CNS 91.9% | SF-539 CNS 41.6% | UACC-257 melanoma 66.3% | M14 melanoma 73%
active: HOP-92 NSCLC -2.47% | NCI-H522 lung 5.07%

CC1=C(C(=O)OC(C)C)C(c2ccc(O)cc2)NC(=O)N1 (stereo unspecified)
inactive: NCI-H23 lung 101% | NCI-H226 lung 105% | NCI-H322M lung 106% | HOP-62 NSCLC 99.4% | HOP-92 NSCLC 105% | NCI-H522 lung 81.3% | A549/ATCC NSCLC 101% | 786-0 renal 99.5% | COLO 205 colon 114% | DU-145 prostate 111% | K-562 leukemia 98.5% | MALME-3M melanoma 102% | MDA-MB-231 breast 101% | RXF 393 renal 104% | SF-268 CNS 115% | SF-295 CNS 105% | SF-539 CNS 101% | UACC-257 melanoma 96.5% | M14 melanoma 99.8%

COc1ccc(NC(=O)Cn2c(/C=C/c3ccc([N+](=O)[O-])cc3)nc3ccccc3c2=O)cc1
inactive: NCI-H23 lung 34.9% | NCI-H226 lung 21.2% | NCI-H322M lung 70.2% | HOP-62 NSCLC 33.2% | NCI-H522 lung 73% | A549/ATCC NSCLC 75.9% | COLO 205 colon 85.3% | DU-145 prostate 88.8% | K-562 leukemia 120% | MALME-3M melanoma 72.4% | SF-268 CNS 64.9% | SF-295 CNS 56.3% | SF-539 CNS 30.3% | UACC-257 melanoma 86.3% | M14 melanoma 69.5%
active: HOP-92 NSCLC -12% | 786-0 renal 9.31% | MDA-MB-231 breast -18.4% | RXF 393 renal -57.8%
